Experimental data from PubChem BioAssay AID1159580 (chemical genetic matrix, 2015).
The whole screen tested about 5,500 compounds, of which about 2,000 (36%) were called active. Another 18% or so got no clear call; they are omitted. Rule as the data show it: active = normalized growth mostly below about 0.91 (no sharp cut-off); inconclusive = no clear call, values can overlap the other calls; inactive = mostly above about 0.92. This is one part of the list. Where a SMILES comes first, the peptide text is derived from it. Side-chain parts run from the residue outwards. [ ]: non-standard residue; d: D form. The star is where a group is joined. X1 = CCC(C)C(N)C1=NC(C(=O)*)CS1; Orn = NCCC[CH](N)C(=O)O

Experiment: chemical genetic growth profiling, strain panel (AID 1159580);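 also: tested at 20 µM; growth read once vehicle control cultures reached saturation at 30 °C; 1 = growth at the plate median or of vehicle wells; lower values mean less growth of the strain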
Conditions: growth OD

Measured: normalized growth

CCC(C)C(N)C1=NC(C(=O)NC(CC(C)C)C(=O)NC(CCC(=O)O)C(=O)NC(C(=O)NCCCCC2NC(=O)C(CC(N)=O)NC(=O)C(CC(=O)O)NC(=O)C(Cc3cnc[nH]3)NC(=O)C(Cc3ccccc3)NC(=O)C(C(C)CC)NC(=O)C(CCCN)NC2=O)C(C)CC)CS1 (stereo not drawn) (cyclo(DNK([Ile-Glu-Leu-X1])[Orn]IFH); configuration not given here)
inactive: S. cerevisiae deletion strains, locus YJR075W, strain HOC1, hits give low values 0.986 | S. cerevisiae deletion strains, locus YKL009W, strain mrt4, hits give low values 0.974 | S. cerevisiae deletion strains, locus YKL068W, hits give low values 0.995 | S. cerevisiae deletion strains, locus YKL085W, strain MDH1 (second series), hits give low values 0.966 | S. cerevisiae deletion strains, locus YKL085W, strain MDH1, hits give low values 0.966 | S. cerevisiae deletion strains, locus YKL160W, strain elf1, hits give low values 1.02 | S. cerevisiae deletion strains, locus YKL190W, strain CNB1, hits give low values 0.996 | S. cerevisiae deletion strains, locus YKR001C, strain vps1, hits give low values 1.01 | S. cerevisiae deletion strains, locus YKR026C, strain gcn3, hits give low values 1.05 | S. cerevisiae deletion strains, locus YKR091W, strain srl3, hits give low values 0.973 | S. cerevisiae deletion strains, locus YLL001W, strain dnm1, hits give low values 1.04 | S. cerevisiae deletion strains, locus YLL026W, hits give low values 1.01 | S. cerevisiae deletion strains, locus YLL041C, strain sdh2, hits give low values 1.01 | S. cerevisiae deletion strains, locus YLR027C, strain aat2, hits give low values 1.01 | S. cerevisiae deletion strains, locus YLR039C, strain RIC1, hits give low values 1.06 | S. cerevisiae deletion strains, locus YLR058C, strain SHM2, hits give low values 0.994 | S. cerevisiae deletion strains, locus YLR102C, strain apc9, hits give low values 1.01 | S. cerevisiae deletion strains, locus YLR113W, strain HOG1, hits give low values 1.05 | S. cerevisiae deletion strains, locus YLR221C, strain rsa3, hits give low values 1.01 | S. cerevisiae deletion strains, locus YLR258W, strain gsy2, hits give low values 0.993 | S. cerevisiae deletion strains, locus YLR262C, strain YPT6 (second series), hits give low values 1.01 | S. cerevisiae deletion strains, locus YLR262C, strain YPT6, hits give low values 1.02 | S. cerevisiae deletion strains, locus YLR268W, strain sec22, hits give low values 1.02 | S. cerevisiae deletion strains, locus YLR320W, strain mms22, hits give low values 0.982 | S. cerevisiae deletion strains, locus YLR330W, strain CHS5, hits give low values 1.01 | S. cerevisiae deletion strains, locus YLR342W, strain FKS1 (second series), hits give low values 1.03 | S. cerevisiae deletion strains, locus YLR342W, strain FKS1, hits give low values 1.02 | S. cerevisiae deletion strains, locus YLR357W, strain rsc2, hits give low values 1.07 | S. cerevisiae deletion strains, locus YLR370C, strain arc18, hits give low values 0.999 | S. cerevisiae deletion strains, locus YLR371W, strain rom2, hits give low values 1.02 | S. cerevisiae deletion strains, locus YLR384C, strain iki3, hits give low values 0.993 | S. cerevisiae deletion strains, locus YLR418C, strain cdc73, hits give low values 0.989 | S. cerevisiae deletion strains, locus YML016C, strain PPZ1, hits give low values 0.992 | S. cerevisiae deletion strains, locus YML032C, strain rad52, hits give low values 0.967 | S. cerevisiae deletion strains, locus YML120C, strain ndi1, hits give low values 0.994 | S. cerevisiae deletion strains, locus YML124C, strain tub3, hits give low values 0.981 | S. cerevisiae deletion strains, locus YMR058W, strain fet3, hits give low values 1.02 | S. cerevisiae deletion strains, locus YMR078C, strain ctf18, hits give low values 0.988 | S. cerevisiae deletion strains, locus YMR125W, strain sto1, hits give low values 1.02 | S. cerevisiae deletion strains, locus YMR129W, hits give low values 0.997 | S. cerevisiae deletion strains, locus YMR205C, strain PFK2, hits give low values 0.998 | S. cerevisiae deletion strains, locus YMR223W, strain ubp8, hits give low values 1 | S. cerevisiae deletion strains, locus YMR231W, strain pep5, hits give low values 0.996 | S. cerevisiae deletion strains, locus YMR263W, strain SAP30, hits give low values 1.01 | S. cerevisiae deletion strains, locus YMR307W, strain GAS1, hits give low values 0.955 | S. cerevisiae deletion strains, locus YNL067W, strain RPL9B, hits give low values 1 | S. cerevisiae deletion strains, locus YNL071W, strain lat1, hits give low values 1 | S. cerevisiae deletion strains, locus YNL128W, strain TEP1, hits give low values 0.999 | S. cerevisiae deletion strains, locus YNL153C, strain GIM3, hits give low values 0.992 | S. cerevisiae deletion strains, locus YNL183C, strain NPR1, hits give low values 0.975 | S. cerevisiae deletion strains, locus YNL209W, strain ssb2, hits give low values 0.991 | S. cerevisiae deletion strains, locus YNL233W, strain BNI4, hits give low values 1.01 | S. cerevisiae deletion strains, locus YNL248C, strain rpa49, hits give low values 0.998 | S. cerevisiae deletion strains, locus YNL250W, strain rad50, hits give low values 1.01 | S. cerevisiae deletion strains, locus YNL271C, strain bni1, hits give low values 1.01 | S. cerevisiae deletion strains, locus YNL298W, strain CLA4, hits give low values 0.966 | S. cerevisiae deletion strains, locus YNL307C, strain MCK1, hits give low values 1 | S. cerevisiae deletion strains, locus YNL322C, strain KRE1 (second series), hits give low values 0.994 | S. cerevisiae deletion strains, locus YNR049C, strain mso1, hits give low values 0.995 | S. cerevisiae deletion strains, locus YNR052C, strain pop2, hits give low values 0.992 | S. cerevisiae deletion strains, locus YOL006C, strain TOP1, hits give low values 0.996 | S. cerevisiae deletion strains, locus YOL012C, strain htz1 1.9 | S. cerevisiae deletion strains, locus YOL147C, strain pex11, hits give low values 0.994 | S. cerevisiae deletion strains, locus YOR001W, strain rrp6, hits give low values 1.01 | S. cerevisiae deletion strains, locus YOR061W, strain CKA2, hits give low values 1.01 | S. cerevisiae deletion strains, locus YOR069W, strain VPS5, hits give low values 1 | S. cerevisiae deletion strains, locus YOR070C, strain gyp1, hits give low values 1.01 | S. cerevisiae deletion strains, locus YOR080W, strain dia2, hits give low values 1 | S. cerevisiae deletion strains, locus YOR083W, strain WHI5, hits give low values 1.04 | S. cerevisiae deletion strains, locus YOR106W, strain vam3, hits give low values 1.02 | S. cerevisiae deletion strains, locus YOR136W, strain idh2, hits give low values 1.01 | S. cerevisiae deletion strains, locus YOR144C, strain elg1, hits give low values 0.999 | S. cerevisiae deletion strains, locus YOR184W, strain ser1, hits give low values 1.01 | S. cerevisiae deletion strains, locus YOR231W, strain MKK1, hits give low values 1.03 | S. cerevisiae deletion strains, locus YOR265W, strain rbl2, hits give low values 1.01 | S. cerevisiae deletion strains, locus YOR270C, strain vph1, hits give low values 1 | S. cerevisiae deletion strains, locus YOR290C, strain snf2, hits give low values 0.963 | S. cerevisiae deletion strains, locus YOR316C, strain cot1, hits give low values 1 | S. cerevisiae deletion strains, locus YPL051W, strain arl3, hits give low values 1.04 | S. cerevisiae deletion strains, locus YPL078C, strain atp4, hits give low values 1.02 | S. cerevisiae deletion strains, locus YPL106C, strain sse1, hits give low values 0.976 | S. cerevisiae deletion strains, locus YPL240C, strain hsp82, hits give low values 1 | S. cerevisiae deletion strains, locus YPL256C, strain CLN2, hits give low values 1.02 | S. cerevisiae deletion strains, locus YPR119W, strain clb2, hits give low values 0.993 | S. cerevisiae deletion strains, locus YPR141C, strain kar3, hits give low values 0.994 | S. cerevisiae deletion strains, locus YPR163C, strain tif3, hits give low values 0.995 | S. cerevisiae deletion strains, locus YPR167C, strain met16, hits give low values 0.993 | S. cerevisiae deletion strains, strain wtn01, hits give low values 1.03 | S. cerevisiae strains, strain wild type, hits give low values 0.992
